Sampled rows, rich in hits. Any-hit rate of the full collection: about 11%.
Pf growth 96h – inhibits malaria parasite growth, 96 h. P. falciparum luciferase reporter growth, 96 h. actives 6.9% (n = 320,000). Potency, µM (series often up to 28.7 µM), without a hit: at the highest dose activity change, negative = inhibition, most hits filed as inhibitors. AID 504834
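Readout is luminescence from an integrated firefly luciferase in P. falciparum. Red cells, 2% hematocrit and 0.05% parasitemia final, were cultured with compound through two parasite generations (96 hours) at 37 C, 5% CO2.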
AMA1-RON2 inh – inhibitors of Plasmodium falciparum AMA1-RON2 interaction; AlphaScreen AMA1-biotinylated RON2 peptide binding; Potency, µM (titrated, usually from 58.2 µM), for inactives: top-dose activity change, negative = inhibition, usual class: inhibitors; actives 0.2% (n = 360,000);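 note: 0% = vehicle wells and -100% = peptide control; nearly all actives have a fitted effect of over 45% in size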
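AMA1 (3D7) with his tag at 25 nM final met compounds first, then biotinylated RON2 peptide at 25 nM; detection used donor plus acceptor beads, 10 µg/mL apiece, read by AlphaScreen after 30 min at room temperature.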
HCV inhibitor – blocks hepatitis C virus. Potency, µM (highest dose often 41.8 µM), without a hit: top-dose activity change, negative = inhibition, usual class: inhibitors. Huh7.5.1 HCVcc-Cre infection, luciferase reporter, 44 h. actives 3.4% (n = 340,000)
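Antiviral activity was scored by luciferase reporter output from cells infected with HCVcc-Cre (~0.5 moi) in presence of compound, 44 h infection period, cells seeded 1,000/well 4 h prior.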
Pf growth 48h – P. falciparum growth inhibition at 48 hours (one generation); P. falciparum luciferase growth in erythrocytes, 48 h; Potency, µM (series often up to 28.7 µM), inactives show at the top dose activity change, negative = inhibition, hits mostly inhibitors; actives 5.9% (n = 310,000); AID 504832
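First compound was added to culture medium, then infected red cells at 0.1% parasitemia and 2% hematocrit (final). After incubation at 37 C under 5% CO2, luciferase detection reagent was dispensed and light output recorded.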
Active calls of the source: *; i = inactive; ? = inconclusive; · = not tested or not shown; [ ] = another dose, or the depositor's remark. Calls come from the whole dose curve; as a rule, active = well fitted curve in the direction sought with a large enough effect; inconclusive = small, poorly fitted or top-dose-only effect, or another doubt; inactive = no such curve, though single readings can be large; an effect the other way counts as inactive or inconclusive. Unless noted, % is set by controls: 0 for no effect and ±100 for the full control effect; potency is the fitted concentration of half-maximal effect.

SMILES	Pf growth 96h	AMA1-RON2 inh	HCV inhibitor	Pf growth 48h
COc1cc(NC(=O)CCC(=O)N2CCN(S(=O)(=O)c3ccc(C)cc3)CC2)cc(OC)c1	·	-2%	?	·
COc1ccc(N=C2S/C(=C\c3ccc(OC(C)C(=O)O)c(OC)c3)C(=O)N2CCc2c[nH]c3ccccc23)cc1 (stereo unspecified)	1.7µM*	-5%	?	?
CCOP(=O)(c1ccccc1)c1nc(-c2ccc(F)cc2)oc1N1CCCCC1 (stereo unspecified)	-6%[5.75 µM]	-10%	-22%	9.3µM*
CCc1ccc(N(CC(=O)NCc2ccco2)C(=O)CCC(=O)Nc2nccs2)cc1	-25%	-12%	7%	-19%
CC(C)(C)OC(=O)C[C@H]1C/C=C\C[C@@H](CC(=O)N[C@H](CO)Cc2ccccc2)C(=O)N2CCC[C@H]2COC1=O	·	-6%	4%	·
CC(C)N(C(=O)COC(=O)[C@H](C)NC(N)=O)c1ccccc1	5%	-12%	1%	-7%
CS(=O)(=O)c1ccc(-n2nnc3ccccc32)c([N+](=O)[O-])c1	-17%	-16%	-11%	-19%
CCCN(CCC)CCCNC(=O)Cn1cnc2sc(C)c(S(=O)(=O)N3CCOCC3)c2c1=O	34%	-1%	19%	13%
O=C(Nc1ccc2oc(-c3ccncc3)nc2c1)c1ccc2c(c1)OCCO2	9.3µM*	-6%	13%	?
CCOC(=O)c1ccc(/[N+]([O-])=C/c2ccccc2)cc1	194%	?	1%	161%
CC(C)N1CCc2c(sc(NC(=O)c3ccc4ccccc4c3)c2C(N)=O)C1	9.3µM*	7%	8.9µM*	10µM*
O=c1nc(N2CCCCC2)nc(Nc2ccccc2)[nH]1	17%	-1%	16%	·
CCOC(=O)c1c(NC(=O)c2cccs2)sc(CC)c1-c1cccs1	10µM*	73%	·	·
CCOC(=O)N1CCN(C(=O)c2cc(COc3ccc4ncccc4c3)on2)CC1	i	12%	7.9µM*	?
CC(=O)Nc1ccc(-c2cc(-c3ccc(NC(C)=O)cc3)nc(-c3ccccc3)n2)cc1	?	-3%	?	7%
CN(C)c1ccc(N=Nc2ccccc2C(=O)OCC(=O)N(C)C2CCCCC2)cc1	?	-13%	12%	-24%
CCN1CC=C2C(C1)C(c1ccc(Cl)s1)C(C#N)=C(N)C2(C#N)C#N (stereo unspecified)	·	-3%	-24%	?
COc1ccc(S(=O)(=O)N2CCc3ccccc32)cc1C(=O)NCCc1ccccn1	?	-4%	21%	10µM*
Cc1cc(C(=O)COc2ccc(F)cc2Br)c(C)n1C1CC1	10µM*	-21%	?	?
COc1ccccc1NS(=O)(=O)c1ccc(C)c(NS(=O)(=O)c2cc(C(=O)O)cc(C)c2C)c1	-6%	7%	24%	53%
NC(=O)C12CCCC(Br)(CCC1)C2	9%	5%	8%	6%
CN1CCN(c2ccc(NC(=O)c3ccc(Oc4ccccc4)cc3)cc2)CC1	?	-28%	?	?
CCCCOc1ccc(OCCSc2nc3ccccc3n2CC(=O)O)cc1	?	-7%	24%	-14%
COc1ccc([N+](=O)[O-])cc1N(CC(=O)Nc1ccccc1C(=O)NC(C)C)S(C)(=O)=O	7%[5.75 µM]	5%	?	2%
COCCn1nnnc1C(CC(C)C)N1CCN(c2nc3ccccc3s2)CC1 (stereo unspecified)	11%	14%	18%	?
SMILES	Pf growth 96h	AMA1-RON2 inh	HCV inhibitor	Pf growth 48h
CCN1CCN(S(=O)(=O)CC2(C)C3CCC2(C)C(=O)C3Br)CC1 (stereo unspecified)	-15%	4%	31%	11%
COc1cc(NC(=O)CSc2nnnn2C2CCCC2)cc(OC)c1	7%	-7%	-4%	38%
COc1cccc(-c2cnc(C(O)c3ccc(Cl)cc3C)[nH]2)c1 (stereo unspecified)	·	-11%	·	·
Cc1ccccc1Nc1nc(N)nc(CCl)n1	5.2µM*	7%	1.3µM*	?
CCn1cc(CN2CCC(n3nccc3NC(=O)CCOc3ccccc3)CC2)cn1	?	-3%	0%	3%
Cc1cccc(C)c1C(O)c1ncc(-c2ccc(F)cc2)[nH]1 (stereo unspecified)	·	-10%	·	·
Cc1ccc(N(CC(=O)NC2CCCC2)C(=O)c2ccc(C)s2)cc1	-4%	0%	11µM*	-20%
COc1cc(C(=O)NC(=S)Nc2ccc(N3CCCC3)cc2)cc(OC)c1OC	?	-15%	?	9.3µM*
COc1ccc(-c2nnc(NC(=O)C3=COCCO3)o2)cc1	23%	41%	11%	20%
COC(=O)c1ccc(C(=O)OC)c(NC(=O)Cc2cccs2)c1	·	-12%	·	·
CC(C)Oc1ccc(CC2CC(=O)NC2=O)cc1 (stereo unspecified)	10µM*	16%	17%	40%
O=C(NNS(=O)(=O)c1ccccc1)c1ccc([N+](=O)[O-])cc1	15µM*	24%	-8%	18%
O=C(/C=C/c1ccc(Cl)c(Cl)c1)NCc1ccco1	1.9µM*	-20%	2%	-27%
COc1cc(C2=NOC(C(=O)N3CCCc4ccccc43)C2)cc(OC)c1OC (stereo unspecified)	12%	1%	2µM*	-18%
CCC(=O)N(c1nnc(SCC(=O)NN2C(=O)NC3(CCCCC3)C2=O)s1)C1CC1	?	-13%	6%	0%
OCCc1ccc(O)c(-n2nc3ccccc3n2)c1	109%	-1%	2%	88%
COc1ccc(CCNC(=O)c2ccc(N(C)S(=O)(=O)c3ccc(C)cc3)cc2)cc1OC	-9%	-13%	10µM*	?
C=CCNc1nc2c(c(=O)[nH]c(=O)n2C)n1CCCc1ccccc1	?	0%	11%	-85%
C(=NNc1ccc2ccccc2n1)c1ccccn1	·	-21%	·	·
COc1ccc(CC(=O)NCc2ccc(Cl)cc2)cc1S(=O)(=O)N1CCOCC1	?	2%	14%	?
Cn1c(=O)c2c(nc(SC3C(=O)CC(C)(C)CC3=O)n2C)n(C)c1=O	12µM*	0%	5%	24%
O=C(NCc1ccco1)c1ccc(COc2cccc3ccccc23)cc1	7.4µM*	15%	?	7.4µM*
COc1ccccc1NS(=O)(=O)c1cc(N)ccc1N1CCCC1	·	-3%	?	·
COc1cc(C(=O)Nc2ccc(C#N)cc2)c([N+](=O)[O-])cc1OC	10µM*	-7%	12%	8%
O=[N+]([O-])c1ccc(N/N=C/c2ccc(OCc3cccc4ccccc34)cc2)nc1	7.4µM*	-6%	-15%	?
CCOC(=S)SCC(=O)Nc1nc(-c2ccc(Br)cc2)cs1	3.3µM*	-10%	?	-95%
CC(C)CCn1nnnc1C(c1ccc(N(C)C)cc1)N1CCN(C(=O)c2ccco2)CC1 (stereo unspecified)	10µM*	-14%	13%	?
COc1ccc(CN(C)CC(=O)Nc2cccc(S(=O)(=O)N(C)c3ccccc3)c2)c(OC)c1	15µM*	-12%	?	?
NNS(=O)(=O)c1ccc(N2CCCC2=O)c([N+](=O)[O-])c1	2%	3%	8%	?
CC(C)C[C@@H]1O[C@H](C(C)C)Cc2[nH][nH]c(=O)c21	·	22%	·	·
